Drawing on PubChem BioAssay (NCATS), this text covers Potency, outcome and activity change, negative = cytotoxicity for 40 molecules.

Inconclusive results are not listed. Where a call stands in place of a potency, no number is given. Unmarked numbers belong to inactive results. The source made the active and inactive calls. The call rests on the fitted dose curve; in most records, active means well fitted inhibition curve with a large enough effect; inconclusive means small, poorly fitted or top-dose-only effect; inactive means flat fitted curve, though single readings scatter.
Potency means the concentration at half of the fitted maximal effect.

The experiment in a line: P-glycoprotein substrates identified in KB-8-5-11 adenocarcinoma cell line, qHTS therapeutic library screen (AID 1346987). Further: nearly all actives have a fitted effect of over 65% in size. To be noted: KB-8-5-11 (P-gp overexpressing) viability, CellTiter-Glo, 72 h; series mostly up to 44.5 µM. The method in brief: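 P-gp-mediated resistance screen: KB-8-5-11 cells treated 72 h with compounds in dose-response. CellTiter-Glo viability.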
In the case of `CCCC1=CC2=C(CO1)C(=O)C(C)(OC(=O)c1c(C)cc(OC)cc1O)C(O)C2` (stereo not given), the Potency result was “inactive”.

With `NCc1c[nH]c(=S)n1C1CCc2c(F)cc(F)cc2C1` (stereo not given), the Potency entry is “inactive”.

`CN1CCC(c2c[nH]c3ccc(NC(=O)c4ccc(F)cc4)cc23)CC1`: the Potency result was “inactive”.

In the case of `C=C1[C@@H]2CC[C@@]3(C)[C@H](c4ccoc4)OC(=O)C[C@]13O[C@H]1CC(=O)C(C)(C)[C@H](CC(=O)OC)[C@]12C`, the Potency entry is “inactive”.

With `COc1cc(N2CCC(O)CC2)ccc1Nc1cc(Nc2ccccc2S(=O)(=O)C(C)C)c2cc[nH]c2n1`, the Potency is 11.4 µM (active).

Turning to `Cc1ccc(C(=O)Nc2ccc(Oc3cc4cnn(C)c4cc3-c3cn[nH]c3)c(F)c2)c(=O)n1-c1ccc(F)cc1`, the Potency was 4.61 µM (active).

Take `C[C@H](NCc1ccc(OCc2ccccc2F)cc1)C(N)=O`: the Potency result was “inactive”.

`CC(=O)O[C@H]1C[C@@H]2[C@]3(CC[C@]4(C)[C@@H](C5(C)CCC(C(C)(C)O)O5)[C@@H](O)C[C@@]24C)C[C@@]32CC[C@H](O[C@@H]3OC[C@@H](O)[C@H](O)[C@H]3O)C(C)(C)[C@H]12` (stereo not given in full): the Potency entry is “inactive”.

For `c1ccc(Cc2ncc3c(n2)CCNCC3)cc1`, the Potency result is “inactive”.

As for `C[C@@H]1CCC2C(C)(C)[C@H](O)CC[C@]2(C)[C@@]12Cc1c(O)cc3c(c1O2)CN(CCO)C3=O` (stereo not given in full), the Potency entry is “inactive”.

For `CC(C)N(C[C@H]1O[C@@H](n2cnc3c(N)ncnc32)[C@H](O)[C@@H]1O)C1CC(CCc2nc3ccc(C(C)(C)C)cc3[nH]2)C1` (stereo not given in full), the Potency entry is “inactive”.

For the molecule `CC1=CC2(O)/C=C/C(C)(O)CC(O)/C=C/C(=O)OC23C(=O)NC(CC(C)C)C3C1C` (stereo not given), the Potency result is “inactive”.

For the molecule `CC1[C@@H](O)[C@@H](O)C2[C@]3(C)C(C[C@H]4OC(=O)[C@H](O)[C@]1(O)[C@@]24C)C(C)(O)C[C@H](O)[C@H]3O` (stereo not given in full), the Potency result is “inactive”.

`CN(C)C/C=C/C(=O)Nc1ccc(C(=O)Nc2cccc(Nc3ncc(Cl)c(-c4c[nH]c5ccccc45)n3)c2)cc1`: the Potency was 5.17 µM (active).

As to `CC1(C)C[C@H]2C3=CCC4[C@@]5(C)CC[C@H](O[C@H]6O[C@H](C(=O)O)[C@@H](O)[C@H](O)[C@H]6O[C@H]6O[C@H](CO)[C@@H](O)[C@H](O)[C@H]6O[C@@H]6O[C@H](CO)[C@@H](O)[C@H](O)[C@H]6O)[C@](C)(CO)C5CC[C@@]4(C)[C@]3(C)CC[C@@]2(C)[C@H](O[C@@H]2OC[C@H](O)[C@H](OC3O[C@H](CO)[C@@H](O)[C@H](O)[C@H]3O)[C@H]2O)[C@@H]1O` (stereo not given in full), the outcome was “inactive [at 9.29 µM]”.

For the molecule `CC1CCC2C(C)(C)C(O)CCC2(C)C12Cc1c(O)cc3c(c1O2)CN(C(CCC(N)=O)C(=O)O)C3=O` (stereo not given), the Potency result is “inactive”.

As for `CC1(C)CC[C@]2(C(=O)O)CC[C@]3(C)C(=CCC4[C@@]5(C)CCC(O[C@@H]6OC[C@H](O)[C@H](O)[C@H]6O[C@@H]6O[C@H](CO)[C@@H](O)[C@H](O)[C@H]6O)[C@@](C)(CO)C5CC[C@]43C)[C@@H]2C1` (stereo not given in full), the Potency entry was “inactive”.

For `O=C(O)Cc1nn(Cc2nc3cc(C(F)(F)F)ccc3s2)c(=O)c2nccnc12`, the Potency result was “inactive”.

Turning to `C/C=C(\C)C(=O)OC[C@H]1O[C@H](O[C@H]2O[C@H](CO)[C@@H](OC(=O)/C(C)=C/C)[C@H](O)[C@H]2O[C@@H]2O[C@H](CO)[C@@H](O)[C@H](O)[C@H]2O)[C@H](O[C@@H]2O[C@H](CO)[C@@H](O)[C@H](O)[C@H]2O)[C@@H](O)[C@@H]1O`, the outcome is “inactive [at 9.29 µM]”.

Turning to `c1ccc(C(OC2CCN(CCCc3nn[nH]n3)CC2)c2ccccc2)cc1`, the Potency result was “inactive”.

On to `C=CC(C)(C)C1(CC2NC(=O)C3CCCN3C2=O)C(=O)Nc2cc3c(cc21)C=CC(C)(C)O3` (stereo not given), for which the Potency entry was “inactive”.

For the molecule `COC1C=C([C@@H]2CC=C3[C@@]4(C)C(CC[C@]32C)[C@@]2(C)C=CC(=O)C(C)(C)C2C[C@H]4OC(C)=O)C(=O)O1` (stereo not given in full), the Potency entry is “inactive”.

As for `C/C=C(\C)C(=O)O[C@@H]1CC2[C@@H](CC=C3C[C@@H](O[C@H]4C[C@H](OC)[C@H](O[C@H]5C[C@H](OC)[C@H](O[C@H]6C[C@H](OC)[C@H](O[C@H]7C[C@@H](OC)[C@H](O[C@@H]8O[C@H](CO)[C@@H](O)[C@H](O)[C@H]8O)[C@@H](C)O7)[C@@H](C)O6)[C@@H](C)O5)[C@@H](C)O4)CC[C@@]32C)[C@@]2(O)CC[C@H](C(C)=O)[C@@]12C` (stereo not given in full), the activity change, negative = cytotoxicity was 3.56% [at 9.29 µM].

As to `CC1(C)CCC[C@@]2(C)[C@H]1[C@H](O)C=C1COC(=O)[C@@]12O`, the Potency entry is “inactive”.

Regarding `COc1cc(-c2cccc(O)c2)cc2c1OCO2`, the Potency result is “inactive”.

As to `C[C@@H]1O[C@@H](O[C@H]2[C@H](O)[C@@H](O)[C@H](OC[C@H]3O[C@@H](OC(=O)[C@]45CCC(C)(C)C[C@H]4C4=CCC6[C@@]7(C)C[C@H](O)[C@H](O[C@@H]8O[C@H](CO)[C@@H](O)[C@H](O)[C@H]8O)[C@@](C)(C(=O)O)C7CC[C@@]6(C)[C@]4(C)CC5)[C@H](O[C@@H]4O[C@H](CO)[C@@H](O)[C@H](O)[C@H]4O)[C@@H](O)[C@@H]3O)O[C@@H]2CO)[C@H](O)[C@H](O)[C@H]1O` (stereo not given in full), the outcome was “inactive [at 9.29 µM]”.

Take `CC(=O)O[C@@H]1[C@@H](OC(=O)/C=C/c2ccccc2)[C@H](C)O[C@@H](O[C@H]2[C@@H]3C=CO[C@@H](O[C@@H]4O[C@H](CO)[C@@H](O)[C@H](O)[C@H]4O)[C@@H]3[C@@]3(CO)O[C@@H]23)[C@@H]1OC(C)=O`: the Potency entry is “inactive”.

In the case of `COc1ccc([C@@H]2N[C@H](C(=O)O)Cc3c2[nH]c2ccccc32)cc1CN1CCN(c2ccccc2F)CC1`, the Potency entry was “inactive”.

Consider `COC(=O)C1=CO[C@@H](O[C@@H]2O[C@H](COC(=O)/C=C/c3cc(OC)c(O)c(OC)c3)[C@@H](O)[C@H](O)[C@H]2O)[C@@H]2C(CO)=CC[C@H]12`, for which the Potency entry is “inactive”.

With `COc1cc(/C=C/C(=O)OC2CC3CCC2(C)C3(C)C)ccc1O` (stereo not given), the Potency entry was “inactive”.

As for `COc1cc2c(cc1OC)CN(C(=O)[C@@H](NCc1ccncc1)C(C)(C)C)CC2`, the Potency entry was “inactive”.

`C=C1CCC2C(OC(=O)C2(O)COC(C)=O)C2C(=C)C(O)CC12` (stereo not given): the Potency entry is “inactive”.

Turning to `C#Cc1cnc2[nH]c(=O)n(C(CC)CC)c2n1`, the Potency entry is “inactive”.

As for `O=c1ccn([C@@H]2O[C@H](CO)[C@@H](O)[C@H]2O)c(=O)[nH]1`, the Potency result is “inactive”.

As to `C=C[C@H]1[C@H](O[C@@H]2O[C@H](CO)[C@@H](O)[C@H](O)[C@H]2O)OC=C2C(=O)OCC[C@]21O`, the Potency result was “inactive”.

In the case of `COC(=O)C1=CO[C@@H](O[C@@H]2O[C@H](CO)[C@@H](O)[C@H](O)[C@H]2O)[C@@H]2[C@@](C)(O)[C@@H](O)C[C@]12O`, the Potency entry was “inactive”.

On to `COc1ccc([C@H]2Cc3cccc(O)c3C(=O)O2)cc1`, for which the Potency result was “inactive”.

Consider `CN1Cc2c(N)cccc2C(c2ccccc2)C1` (stereo not given), for which the Potency result is “inactive”.

As for `O=C(O)C[C@H]1CCC(=O)[C@@H]1C/C=C\CCOC1OC(CO)C(O)C(O)C1O` (stereo not given in full), the Potency entry is “inactive”.

`CCOc1nc2cccc(C(=O)O)c2n1Cc1ccc(-c2ccccc2-c2noc(=O)[nH]2)cc1`: the Potency result was “inactive”.
